This note sets out measurements from PubChem BioAssay (Tox21).

Inconclusive results are not listed. The source made the active and inactive calls. Unless noted, the call rests on the fitted dose curve; in most records, active means well fitted curve in the direction sought with a large enough effect in the repeat runs; inconclusive means weak or mixed curves; inactive means no such curve, though single readings can be large; an effect the other way counts as inactive or inconclusive.

Assay [1] is described as follows: qHTS assay to identify small molecule agonists of the androgen receptor (AR) signaling pathway in the presence of an antagonist - cell viability counter screen (AID 1259379). Further: nearly all actives have a fitted effect of over 25% in size. Further: potency means the concentration at half of the fitted maximal effect. Summed up:
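Seed MDA-kb2 at 3,000 cells/well; incubate 5 hr, 37C, 0% CO2. Add nilutamide to 3.0uM final, then pin compounds at 15 concentrations. Incubate 16 hr. Add CellTiter-Fluor at 15 hr, read fluorescence after 1 hr.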

The nature of assay [2]: qHTS assay to identify small molecule agonists of the estrogen receptor beta (ER-beta) signaling pathway - cell viability counter screen (AID 1259380). Further: nearly all actives have a fitted effect of over 30% in size. Further: potency means the concentration at half of the fitted maximal effect. The method, boiled down:
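CellTiter-Glo read, 30 min RT, same wells as bla assay; cells ER-beta-UAS-bla HEK293T; 16 hr compound, 37C; medium 2% charcoal-stripped FBS.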

The nature of assay [3]: qHTS assay to identify small molecule antagonists of the estrogen receptor beta (ER-beta) signaling pathway - cell viability counter screen (AID 1259382). Further: nearly all actives have a fitted effect of over 55% in size. Further: potency means the concentration at half of the fitted maximal effect. Summed up: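 In this multiplexed counter screen, cells were seeded at 2,000 per well in medium with 2% charcoal-stripped FBS and incubated 6 hr before compound and 1nM final E2 were added. Sixteen hours later, ATP-based luminescence reported viability.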

Assay [4] has as its target Estrogen receptor (Homo sapiens) (UniProt P03372). Briefly: qHTS assay to identify small molecule agonists of the estrogen receptor alpha (ER-alpha) signaling pathway in the presence of an antagonist (AID 1259383; calls by dose curve; further: top concentration of the series differs between compounds; nearly all actives have a fitted effect of over 15% in size). The method, boiled down:
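Stably transfected VM7Luc4E2 reporter cells, kept 5 days in charcoal-stripped serum, received ICI-182,780 at 10.0nM final before compound addition. Following 22hr incubation at 37C and 5% CO2, luciferase signal was read by luminescence.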

Assay [5] can be described thus: qHTS assay to identify small molecule agonists or antagonists of the thyroid stimulating hormone receptor (TSHR) signaling pathway - wild type cell line counter screen (AID 1259384; calls by dose curve). Summed up: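 Counter screen in untransfected Hek293: compounds (15-point titration, triplicate) plus phosphodiesterase inhibitor Ro20-1724 added after 18 h plating; 30 min RT. Intracellular cAMP via competitive d2/cryptate immunoassay, 1 h incubation.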

The target of assay [6] is Thyrotropin receptor (Homo sapiens) (UniProt P16473). Briefly: qHTS assay to identify small molecule antagonists of the thyroid stimulating hormone receptor (TSHR) signaling pathway (AID 1259385; calls by dose curve; further: nearly all actives have a fitted effect of over 20% in size). The method, boiled down:
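Antagonist mode: compound-treated TSHR-expressing HEK293 cells were stimulated with 1.5 ng/mL TSH (final) in presence of Ro20-1724 for 30 min at RT. HTRF cAMP detection after 1 h; each compound tested at 15 concentrations, triplicate.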

In assay [7] the target is Androgen receptor (Homo sapiens) (UniProt P10275). Description: qHTS assay to identify small molecule agonists of the androgen receptor (AR) signaling pathway in the presence of an antagonist (AID 1259381; calls by dose curve; further: nearly all actives have a fitted effect of over 15% in size). Summed up: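 Test compounds at 15 concentrations were incubated for 16hr with MDA-kb2 reporter cells in presence of 3.0uM nilutamide (final). Signal: ONE-Glo luciferase luminescence.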

A short description of assay [8]: qHTS assay to identify small molecule agonists of the estrogen receptor alpha (ER-alpha) signaling pathway in the presence of an antagonist - cell viability counter screen (AID 1259386).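 Further: potency means the concentration at half of the fitted maximal effect; cells exposed to compounds for 22 h at 37 °C before the viability read; nearly all actives have a fitted effect of over 30% in size.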 The method, boiled down:
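Viability counter screen using VM7Luc4E2 (full-length ER-alpha, four ERE-luciferase). The cells were treated with compounds alongside ICI-182,780 10.0nM for 22hr, and live-cell protease fluorescence was quantified with CellTiter-Fluor.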

Estrogen receptor (Homo sapiens), sequence (P03372 whole entry, looked up): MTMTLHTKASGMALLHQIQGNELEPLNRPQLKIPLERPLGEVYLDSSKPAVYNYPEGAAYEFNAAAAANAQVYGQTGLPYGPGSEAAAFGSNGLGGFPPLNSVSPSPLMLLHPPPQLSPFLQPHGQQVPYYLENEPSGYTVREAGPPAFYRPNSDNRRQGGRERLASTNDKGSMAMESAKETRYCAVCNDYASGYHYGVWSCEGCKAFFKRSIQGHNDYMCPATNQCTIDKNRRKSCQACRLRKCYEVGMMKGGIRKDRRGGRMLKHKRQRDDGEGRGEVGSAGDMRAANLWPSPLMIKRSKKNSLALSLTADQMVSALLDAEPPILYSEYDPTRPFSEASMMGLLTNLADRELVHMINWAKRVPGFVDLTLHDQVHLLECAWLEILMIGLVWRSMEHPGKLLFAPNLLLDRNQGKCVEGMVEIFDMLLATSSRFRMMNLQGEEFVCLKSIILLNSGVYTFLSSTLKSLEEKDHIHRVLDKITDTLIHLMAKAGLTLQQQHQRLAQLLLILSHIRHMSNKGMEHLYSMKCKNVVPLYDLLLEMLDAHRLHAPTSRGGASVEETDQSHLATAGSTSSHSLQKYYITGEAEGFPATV
Androgen receptor (Homo sapiens), sequence (P10275 whole entry, looked up): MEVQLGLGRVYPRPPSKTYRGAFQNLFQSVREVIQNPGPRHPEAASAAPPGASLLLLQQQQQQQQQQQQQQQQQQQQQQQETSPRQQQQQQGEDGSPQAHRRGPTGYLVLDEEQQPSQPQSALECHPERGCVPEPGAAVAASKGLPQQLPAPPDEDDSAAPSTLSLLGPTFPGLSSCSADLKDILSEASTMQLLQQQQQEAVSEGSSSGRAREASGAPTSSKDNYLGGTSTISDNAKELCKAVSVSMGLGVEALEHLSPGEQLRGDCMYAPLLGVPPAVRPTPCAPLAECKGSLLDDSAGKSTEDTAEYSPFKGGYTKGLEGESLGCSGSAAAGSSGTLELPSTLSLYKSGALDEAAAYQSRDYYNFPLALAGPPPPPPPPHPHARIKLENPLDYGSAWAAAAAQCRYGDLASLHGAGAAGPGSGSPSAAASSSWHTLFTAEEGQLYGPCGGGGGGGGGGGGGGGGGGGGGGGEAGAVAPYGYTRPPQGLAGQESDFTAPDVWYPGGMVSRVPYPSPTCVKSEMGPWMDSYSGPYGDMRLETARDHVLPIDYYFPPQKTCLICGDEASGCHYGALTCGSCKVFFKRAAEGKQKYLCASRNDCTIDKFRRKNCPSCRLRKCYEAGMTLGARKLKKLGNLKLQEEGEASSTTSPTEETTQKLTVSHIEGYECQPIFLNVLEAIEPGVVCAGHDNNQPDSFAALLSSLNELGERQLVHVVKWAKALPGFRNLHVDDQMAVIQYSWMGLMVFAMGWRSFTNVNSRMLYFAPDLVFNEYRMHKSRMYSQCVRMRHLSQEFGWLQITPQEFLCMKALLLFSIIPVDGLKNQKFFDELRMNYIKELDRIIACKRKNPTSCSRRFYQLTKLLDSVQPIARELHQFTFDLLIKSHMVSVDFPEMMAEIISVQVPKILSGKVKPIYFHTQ
Thyrotropin receptor (Homo sapiens), sequence (P16473 whole entry, looked up): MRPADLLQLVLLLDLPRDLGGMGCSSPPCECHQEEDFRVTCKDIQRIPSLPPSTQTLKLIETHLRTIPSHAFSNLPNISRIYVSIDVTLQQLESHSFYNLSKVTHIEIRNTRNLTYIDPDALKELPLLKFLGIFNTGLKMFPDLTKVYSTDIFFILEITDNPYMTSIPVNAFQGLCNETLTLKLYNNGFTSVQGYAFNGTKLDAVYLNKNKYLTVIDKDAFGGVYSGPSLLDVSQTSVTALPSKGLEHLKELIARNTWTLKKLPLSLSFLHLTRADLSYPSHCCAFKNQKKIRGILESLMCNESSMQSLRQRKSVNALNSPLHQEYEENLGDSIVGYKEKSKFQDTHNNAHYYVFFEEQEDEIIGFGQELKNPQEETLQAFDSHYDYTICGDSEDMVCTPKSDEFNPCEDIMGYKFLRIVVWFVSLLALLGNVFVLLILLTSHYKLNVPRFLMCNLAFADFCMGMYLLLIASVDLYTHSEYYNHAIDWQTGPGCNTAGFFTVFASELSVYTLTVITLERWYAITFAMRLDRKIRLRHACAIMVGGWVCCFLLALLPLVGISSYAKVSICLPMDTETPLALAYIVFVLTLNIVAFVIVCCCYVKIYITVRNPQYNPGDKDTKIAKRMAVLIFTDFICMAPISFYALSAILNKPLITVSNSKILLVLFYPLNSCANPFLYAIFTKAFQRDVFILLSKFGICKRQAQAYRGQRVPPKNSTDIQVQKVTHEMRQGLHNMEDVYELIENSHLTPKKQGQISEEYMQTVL

Regarding `Oc1ccc2c(c1)OCO2`, the Potency result in assay [1], in assay [2], in assay [3], in assay [4], in assay [5] and in assay [6] was “inactive” throughout.
On to `O=[N+]([O-])c1cc[n+]([O-])cc1`, for which the Potency result in assay [1], in assay [7], in assay [4] and in assay [5] was “inactive” each time. In addition, the Potency in assay [2] is 27.3 µM (active); in assay [8], 68.6 µM (active).
Regarding `NC(N)=NN=C(/C=C/c1ccc([N+](=O)[O-])o1)/C=C/c1ccc([N+](=O)[O-])o1`, the Potency in assay [1] was 8.41 µM (active); in assay [2], 10.6 µM (active); in assay [3], 23.7 µM (active); in assay [8] it was 9.44 µM (active). The Potency entry in assay [7], in assay [4] and in assay [5] was “inactive” throughout.
